Measured potencies and affinities stand elsewhere. Activity calls are given as the source filed them.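 The calls were made as follows: active = signal-lowering compounds whose fitted half-maximal concentration is at or below twice the top tested dose in every run; inconclusive = runs disagree, flat 30 to 70% inhibition, or poor curve fit; inactive = the rest.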
Each compound was assayed against Protein S100-A4 (Homo sapiens) (UniProt P26447) (assay: S100A4-myosin IIA binding inhibitor potency, dose response, biochemical, fluorescence polarization, cherry-picked hits (AID 687001)). Details: FP, S100A4/TAMRA-myosin IIA peptide binding; series mostly up to 11 µM.
Sequence of Protein S100-A4 (Homo sapiens) (P26447 whole entry, looked up): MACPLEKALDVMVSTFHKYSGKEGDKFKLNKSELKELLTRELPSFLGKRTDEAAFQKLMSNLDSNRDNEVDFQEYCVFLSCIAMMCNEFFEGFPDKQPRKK

outcome, inactive:
CCCNC(=O)C(Cc1ccc(C(F)(F)F)cc1)NC(=O)c1ccc2ccccc2n1 (stereo not given), COc1cc2cc(-c3ccc(O)cc3O)nc(C)c2cc1OC, O=C(O)COCC(=O)Nc1ccc(-n2nc(C(F)(F)F)cc2-c2cccs2)cc1, O=C(Nc1cccc(Cl)c1)N[C@H]1CC[C@H](CCNC(=O)C2CCCC2)O[C@H]1CO, CON(C)S(=O)(=O)c1cccc(C(=O)Nc2cccc(S(=O)(=O)NC3=NCCCCC3)c2)c1, CC[C@]12c3[nH]c4ccc(Cl)cc4c3CCN1C(=O)[C@@H](CC(=O)NCCCn1ccnc1)C[C@@H]2C(=O)N1CCN(C(=O)c2ccco2)CC1, C[C@@H]1CN([C@H](C)CO)C(=O)c2cccc(NS(C)(=O)=O)c2O[C@@H]1CN(C)CC1CC1, COc1ccc(Cl)cc1NC(=O)CN(C)C(=O)CCCc1c[nH]c2ccccc12, Cc1ccc2c(c1)C(c1ccccc1)N(C(=O)c1ccccc1[N+](=O)[O-])CC(=O)N2 (stereo not given), C=CCn1c(C)nnc1SCC(=O)Nc1ccccc1C(=O)NC1CC1, COC(=O)c1sccc1NC(=O)Nc1ccc(C)c(C)c1, C[C@@H]1CCCCO[C@@H](CN(C)C(=O)C2CCCCC2)[C@@H](C)CN([C@H](C)CO)C(=O)c2cc(NC(=O)Nc3cccc4ccccc34)ccc2O1, CC(=O)Nc1ccc(C=NNc2nnc(NN=Cc3ccc(NC(C)=O)cc3)c3ccccc23)cc1, O=C1C2C3C=CC(C2C(=O)N1CCO)C1C(=O)N(CCO)C(=O)C31 (stereo not given), CSC[C@H]1CN(Cc2cccnc2)C(=O)[C@@H]1CC(=O)Nc1ccc(Br)cc1, CCS(=O)(=O)c1nc(S(=O)(=O)c2ccc(C)cc2)c(NCCCN2CCCC2=O)s1, Cc1ccc(N2CCN(C(=O)c3[nH]c(C(F)(F)F)nc3-c3ccccc3)CC2)cc1, CCC(=O)N1C[C@H](C)[C@@H](OC)CN(C)C(=O)c2ccc(NC(=O)Nc3ccccc3)cc2OC[C@H]1C, Cc1noc(C)c1S(=O)(=O)N(C)C[C@H]1OCCCC[C@H](C)Oc2ccc(NS(=O)(=O)c3ccccc3)cc2C(=O)N([C@H](C)CO)C[C@@H]1C, C[C@@H]1CN([C@@H](C)CO)S(=O)(=O)c2ccc(-c3ccccc3)cc2O[C@H]1CN(C)Cc1cccc(F)c1, COc1ccc2c3c(n(C)c2c1)[C@@H](CO)N(C(=O)Nc1ccc(F)cc1)CC31CCN(C)CC1, Cc1cc(/C(N)=N/OC(=O)Nc2ccccc2)no1, CNC[C@@H]1OCCCC[C@H](C)Oc2ccc(NS(C)(=O)=O)cc2C(=O)N([C@@H](C)CO)C[C@@H]1C, CO[C@H]1CN(C)C(=O)c2ccc(NC(=O)C3CCCCC3)cc2OC[C@@H](C)N(Cc2nccs2)C[C@@H]1C, O=C(Nc1ccc(S(=O)(=O)N2CCCCC2)cc1)C1CC(=O)N(Cc2ccccc2)C1 (stereo not given)

From PubChem BioAssay AID687001 (Broad Institute, 2013)
